For 14 compounds, outcome and AC50 results are on record in PubChem BioAssay (EPA / NIEHS).

Calls of active or inactive are those of the source. Rule for the calls: active = hit-call score of the fitted dose curve at least 0.9, where 1 is the maximum; inactive = score below 0.9.

One may read the AC50 as the concentration at which the activity in the assay is half-maximal.

Read-out in the assay: ABC Transporter (ABCB11), ABCB11 (gene 8647)
Put plainly: LTEA_HepaRG_ABCB11: Life Technologies and Expression Analysis (LTEA) Assay for ABC Transporter (ABCB11) using HepaRG (AID 2283463). Particulars: mRNA level, 48 h; actives raise or lower the signal. On the procedure: LTEA_HepaRG is a cell based, multiplexed-readout assay that uses HepaRG, a human liver cell line, with measurements taken at 48 hours after chemical dosing on a 96-well plate.LTEA_HepaRG_ABCB11 is one of 102 assay component(s) measured in the LTEA HepaRG cell culture assay. It is a marker of Steatosis/NR mediated transport.Data from the assay component LTEA_HepaRG_ABCB11 was analyzed into 1 endpoint. This assay endpoint, LTEA_HepaRG_ABCB11, was analyzed with bidirectional fitting relative to DMSO as the negative control and baseline of activity. Using a type of inducible reporter, measures of mRNA induction for gain or loss-of-signal activity can be used to understand regulation of transcription factor activity. To generalize the intended target to other relatable targets, this assay endpoint is annotated to the transporter intended target family, where the subfamily is ABC transporter.
A total of 1060 chemcials from the ToxCast library were tested in eight-point concentration-response experiments. Cell culture and cytotoxicity assays were conducted at Thermo Fisher Scientific's Custom Services facility (Madison, WI). A single lot of human HepaRG cells (Thermo Fisher Scientific, Frederick, MD) was used for the cell culture experiments. 96-well format collagen type I coated plates of human HepaRG cells were prepared using established methods. Briefly, cryopreserved HepaRG cells were thawed, plated at a density of approximately 100,000 cells/well in HepaRG Thaw, Plate, and General Purpose media (HPRG770, Thermo Fisher Scientific), and incubated for 48 hours. 0.5% DMSO was selected as vehicle control to balance the requisite need of DMSO in HepaRG cultures to maintain differentiation (for example, baseline metabolism, proportions of hepatocytes vs. cholangiocytes), while enabling further hepatic receptor pathway activation (for example, PXR and CAR) in response to chemical exposure. 48 hours after plating, the culture medium was replaced with HepaRG Serum-Free Incudtion Media. Cells were exposed to each test chemical in duplicate and maintained in CO2 incubators for another 48 hours. Chemical plates were thawed to room temperature and 200x concentrations of treatment groups were prepared. 8-point conentration-reponse curves were made with the highest exposure at 100 uM, followed by half-log dilutions, all in 0.5% DMSO. Each test plate contained variouse controls, induction positive controls (1mM phenobarbital), cytotoxicity positive controls ([…] aflatoxin B1), vehicle controls (0.5% DMSO), and total lysis controls (0.5% DMSO). Cell morphology images were taken using an Essen IncuCyte FLR automated microscope, with six 96-well plates imaged in about 24 minutes. Images were captured and exported and JPEG files. Spent culture media was transfered to black-well plates for the LDH assay, and remaining media was sorted at -80 C for later use. Cells were treated with RLT buffer and frozen until shipped for gene expression analysis. Total RNA was isolated from the cell suspension in 75 uL of Buffer RLT (Qiagen, Germantown, MD 20874) by Quintiles/Expression Analysis (Durham, NC) using a custom isolation procedure. Total RNA from each plate well was transferred to a preamplification plate. Fluidigm's 96.96 Dynamic ArrayTM (Fluidigm, Amsterdam, the Netherlands) technology was used for gene expression analyses by quantitative reverse transcription polymerase chain reaction (qRT-PCR, performed by Quintiles/Expression Analysis, Durham, NC)89. Standard TaqManTM Assays (Applied Biosystems/ThermoFisher Scientific, Foster City, CA) were used to assess the expression of 93 genes selected based on their selectivity and sensitivity to important hepatic receptors known to be modulated by environmental chemicals; importance in human hepatocyte functionality; and hepatotoxicity. […]
On to `O=C(c1ccccc1)c1ccccc1`, for which the compound was classed as inactive.

Consider `CCC(C)c1ccccc1O` (centres undefined), for which the compound was called inactive.

As for `CCCCC=O`, the compound was classed as inactive.

In the case of `OCC(CO)(CBr)CBr`, the outcome was inactive.

Consider `O=C(CCCN1CCC(O)(c2ccc(Cl)cc2)CC1)c1ccc(F)cc1`, for which the AC50 is 80.1 µM (active).

For the compound `CN(Cc1cnc2nc(N)nc(N)c2n1)c1ccc(C(=O)N[C@@H](CCC(=O)O)C(=O)O)cc1`, the AC50 is 0.206 µM (active).

With `N=C(N)c1ccc(OCCCCCOc2ccc(C(=N)N)cc2)cc1`, the AC50 was 4.37 µM (active).

Take `CN(C)CCOC(c1ccccc1)c1ccccc1`: the result was inactive.

As to `O=C1NS(=O)(=O)c2ccccc21`, the compound was called inactive.

As to `CC(=O)Nc1ccc(O)cc1`, the outcome was inactive.

As for `CCCCc1oc2ccccc2c1C(=O)c1cc(I)c(OCCN(CC)CC)c(I)c1`, the AC50 is 52.1 µM (active).

In the case of `Cc1[nH]nc2c1N=C(c1ccccc1Cl)c1cc([N+](=O)[O-])ccc1N2`, the AC50 is 8.72 µM (active).

For `CCCCC(CC)C(=O)O` (centres undefined), the outcome was inactive.

`CCCCCCCCCCCCCCC`: the compound was called inactive.
